About 83,000 compounds went through this panel and 20% of them were active in at least one assay; those are over-represented in the sample as a whole.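 How to read the values: 0–100, growth inhibition (40 = 60% inhibited); 0, no net growth; -100 to 0, cell death (-40 = 40% of starting cells died; -100 = all dead).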 Values without a mark were called inactive. Active and inactive are the calls of the source. Rule for the calls: active = growth percent below 10; inactive = the rest.

Test systems include NCI-H23 lung; NCI-H226 lung; NCI-H322M lung; HOP-62 NSCLC; NCI-H460 lung; HOP-92 NSCLC; NCI-H522 lung; A549/ATCC NSCLC; 786-0 renal; COLO 205 colon; DU-145 prostate; K-562 leukemia; MALME-3M melanoma; MDA-MB-231 breast; RXF 393 renal; SF-268 CNS; SF-295 CNS; SF-539 CNS; UACC-257 melanoma; M14 melanoma.
What all share (experiment): NCI-60 one-dose screen, 48 h (100 = growth as untreated, 0 = no growth, -100 = all killed)
Conditions in all cases: 10 µM unless noted

As to `CN(C)CCC=C1c2ccccc2C(C)(C)c2ccccc21`, the growth in the assay with NCI-H23 lung was 65.8%; in the assay on NCI-H226 lung, 122%; in the assay with NCI-H322M lung, 99.1%; with HOP-62 NSCLC, 64.5%; with NCI-H460 lung, 85.6%; with HOP-92 NSCLC it was 36.7%. Besides, the growth in the assay on NCI-H522 lung is 76.5%; in the assay with A549/ATCC NSCLC it was 88.9%; in the assay on 786-0 renal, 67.4%; in the assay with COLO 205 colon, 68.7%; with DU-145 prostate, 35.9%; in the assay with K-562 leukemia, 32.7%. Further, the growth in the assay on MALME-3M melanoma is 78.9%; in the assay on MDA-MB-231 breast, 75%; in the assay with RXF 393 renal it was 66.4%; in the assay with SF-268 CNS, 95.9%; with SF-295 CNS it was 67.2%; in the assay on SF-539 CNS, 61.2%. In addition, the growth in the assay with UACC-257 melanoma was 24.2%; with M14 melanoma, 11.6%.
On to `CCOC(=O)c1c(-c2ccc(Cl)cc2)c(C#N)c(=O)n(-c2ccccc2CC)c1N`, for which the growth was 76.9% in the assay on NCI-H23 lung; 85.4% in the assay on NCI-H226 lung; 78.7% in the assay with NCI-H322M lung; 97.5% in the assay on HOP-62 NSCLC; 82.3% with NCI-H460 lung; 65.9% with HOP-92 NSCLC. In addition, the growth with NCI-H522 lung is 92%; in the assay with A549/ATCC NSCLC it was 85%; in the assay with 786-0 renal, 93.4%; in the assay with COLO 205 colon it was 111%; in the assay with DU-145 prostate, 93.5%; in the assay on K-562 leukemia it was 77.6%. For the same compound, the growth in the assay with MALME-3M melanoma was 100%; in the assay with MDA-MB-231 breast, 90.8%; in the assay with RXF 393 renal, 111%; in the assay with SF-268 CNS it was 86.8%; in the assay on SF-295 CNS, 74.3%; in the assay on SF-539 CNS, 100%. The values for the growth with UACC-257 melanoma and in the assay with M14 melanoma were 113% and 105%, respectively.
`CC1(c2ccccc2)NC(=O)N(NC(=O)CSc2nc(-c3cccs3)nc3ccccc23)C1=O` (stereo not given): the growth with NCI-H23 lung is 89.7%; in the assay with NCI-H226 lung it was 91.1%; in the assay on NCI-H322M lung it was 98%; with HOP-62 NSCLC, 88.7%; in the assay on NCI-H460 lung, 107%; with HOP-92 NSCLC, 77.4%. Further, the growth in the assay with NCI-H522 lung was 82.3%; in the assay with A549/ATCC NSCLC, 79.1%; in the assay on 786-0 renal, 94.1%; with COLO 205 colon, 124%; in the assay on DU-145 prostate it was 106%; with K-562 leukemia, 88.8%. Besides, the growth with MALME-3M melanoma is 100%; in the assay on MDA-MB-231 breast it was 90.9%; in the assay on RXF 393 renal it was 78.1%; in the assay on SF-268 CNS it was 97.8%; with SF-295 CNS, 99.3%; in the assay on SF-539 CNS, 95%. Moreover, the growth in the assay with UACC-257 melanoma was 83.5%; with M14 melanoma, 109%.
For `COc1ccc2oc3c(C)c4c(c(C)c3c2c1)C(=O)N(Cc1ccccc1)C4=O`, the growth in the assay on NCI-H23 lung is 93.3%; in the assay on NCI-H226 lung, 90.1%; in the assay on NCI-H322M lung, 92.4%; in the assay with HOP-62 NSCLC, 88.9%; in the assay on NCI-H460 lung, 69.4%; with HOP-92 NSCLC, 85.5%. Moreover, the growth in the assay with NCI-H522 lung is 87.5%; in the assay with A549/ATCC NSCLC, 83.9%; with 786-0 renal, 114%; in the assay on COLO 205 colon, 84.7%; in the assay on DU-145 prostate it was 97.1%; in the assay with K-562 leukemia it was 92.3%. Further, the growth in the assay with MALME-3M melanoma was 92.5%; with MDA-MB-231 breast, 90.3%; in the assay with RXF 393 renal, 99%; in the assay on SF-268 CNS, 87.8%; in the assay on SF-295 CNS, 101%; with SF-539 CNS, 89.7%. For the same compound, the growth in the assay with UACC-257 melanoma is 105%; in the assay with M14 melanoma it was 92.9%.
As for `Cc1ccc(N2CCN(C(=S)c3cccs3)CC2)cc1`, the growth with NCI-H23 lung is 104%; with NCI-H226 lung, 94.9%; in the assay with NCI-H322M lung, 107%; in the assay with HOP-62 NSCLC, 105%; with NCI-H460 lung, 109%; in the assay with HOP-92 NSCLC it was 74.8%. Besides, the growth in the assay on NCI-H522 lung is 82.6%; in the assay with A549/ATCC NSCLC, 92.5%; in the assay on 786-0 renal, 90.3%; in the assay on COLO 205 colon it was 112%; in the assay on DU-145 prostate it was 108%; in the assay on K-562 leukemia, 89.1%. The growth was 100% with MALME-3M melanoma; 97.1% in the assay with MDA-MB-231 breast; 111% in the assay with RXF 393 renal; 107% in the assay on SF-268 CNS; 103% in the assay on SF-295 CNS; 101% in the assay with SF-539 CNS. Besides, the growth is 101% in the assay with UACC-257 melanoma and 103% with M14 melanoma.
As to `O=C(O)c1ccc2c(c1)CCC2`, the growth is 108% in the assay on NCI-H23 lung; 104% with NCI-H226 lung; 106% in the assay with NCI-H322M lung; 114% in the assay with HOP-62 NSCLC; 115% in the assay with NCI-H460 lung; 117% in the assay on HOP-92 NSCLC. Moreover, the growth in the assay on NCI-H522 lung is 104%; with A549/ATCC NSCLC it was 104%; in the assay on 786-0 renal, 105%; in the assay with COLO 205 colon it was 104%; in the assay with DU-145 prostate it was 118%; in the assay with K-562 leukemia it was 91.3%. In addition, the growth in the assay with MALME-3M melanoma is 106%; in the assay on MDA-MB-231 breast, 117%; in the assay with RXF 393 renal, 120%; in the assay with SF-268 CNS it was 111%; with SF-295 CNS, 103%; with SF-539 CNS, 105%. For the same compound, the growth with UACC-257 melanoma was 105%; in the assay on M14 melanoma it was 101%.
Turning to `Cc1cc(NCc2cc(Nc3ccnc4cc(Cl)ccc34)ccc2F)nc(N2CCN(c3ccccc3)CC2)n1`, the growth in the assay on NCI-H23 lung was 62.8%; with NCI-H226 lung, 55.4%; in the assay on NCI-H322M lung, 74.1%; in the assay with HOP-62 NSCLC, 62%; in the assay with NCI-H460 lung it was 44.9%; in the assay with HOP-92 NSCLC, 20.6%. In addition, the growth in the assay on NCI-H522 lung was 45.6%; with A549/ATCC NSCLC, 50.6%; in the assay on 786-0 renal, 64.8%; in the assay with COLO 205 colon, 13.6%; in the assay on DU-145 prostate it was 72.5%; in the assay with K-562 leukemia, -0.109% (active). Further, the growth in the assay with MALME-3M melanoma was 84.4%; with MDA-MB-231 breast, 17.2%; with RXF 393 renal, 47.4%; in the assay on SF-268 CNS, 65.3%; with SF-295 CNS it was 27.3%; with SF-539 CNS it was 61.9%. In addition, the growth in the assay with UACC-257 melanoma is 73.7%; in the assay on M14 melanoma, 43.4%.

Source of the values: PubChem BioAssay (NCI).
